PubChem BioAssay (Tox21)
Inconclusive results are not listed. Activity calls are given as the source filed them. Unless noted, calls follow the shape of the dose curve; as a rule, active = well fitted curve in the direction sought with a large enough effect in the repeat runs; inconclusive = weak or mixed curves; inactive = no such curve, though single readings can be large; an effect the other way counts as inactive or inconclusive.

Legend:
[1] = qHTS assay for small molecule agonists of the p53 signaling pathway - cell viability (AID 651633; calls by dose curve;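 also: p53RE-bla HCT reporter cells with a stable beta-lactamase p53 reporter; series mostly up to about 83 µM; nearly all actives have a fitted effect of over 30% in size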)
Outline: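 p53RE-bla cells, seeded at 4,000 per well and rested 5 h at 37 C/5% CO2, received compounds in DMSO for 16 h at 37 C. CellTiter-Glo was then added, and luminescence was read after 30 min at room temperature to gauge cytotoxicity.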

[2] = qHTS assay for small molecules that induce genotoxicity in human embryonic kidney cells expressing luciferase-tagged ATAD5 - cell viability (AID 651634; calls by dose curve; also: nearly all actives have a fitted effect of over 25% in size)
Outline: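 Viability read: CellTiter-Fluor fluorescence, 30 min at 37C. Cells: HEK293T, luciferase-tagged ATAD5. Exposure: 15.5 hr, 37C, 5% CO2, compound or DMSO vehicle.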

[3] = qHTS assay for small molecule disruptors of the mitochondrial membrane potential - cell viability (AID 720634; calls by dose curve;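 also: human HepG2 liver cancer cells; series mostly up to about 83 µM; nearly all actives have a fitted effect of over 20% in size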)
Outline: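 HepG2, 1 hr compound, 37 C. ATP luminescence via CellTiter-Glo, 30 min RT, same well as m-MPI.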

[4] = qHTS assay to test for compound auto fluorescence at 590 nm (red) in HepG2 cells (AID 720674)
Outline: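 Compound auto-fluorescence is scored relative to Rose Bengal sodium, measured at 540/590 nm in live HepG2 cultures after 1 hr compound contact (37 C, 5% CO2).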

[5] = qHTS assay to test for compound auto fluorescence at 535 nm (green) in HepG2 cells (AID 720675)
[6] = qHTS assay to test for compound auto fluorescence at 460 nm (blue) in HEK293 cells (AID 720678)
Outline: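 HEK293 cells (2,000 per well, medium with 10% dialyzed FBS) attached for 4-5 hr at 37C, then received compound and stood overnight at 37C, 5% CO2. Blue fluorescence was read at Ex/Em 405/460 nm and expressed relative to triamterene.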

[7] = qHTS assay to test for compound auto fluorescence at 590 nm (red) in HEK293 cells (AID 720679)
Outline: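 HEK293 cells (2,000/well, medium with 10% dialyzed FBS) attached for 4-5 hr at 37C, received 23 nL compound and were incubated overnight at 37C, 5% CO2. Red fluorescence was then read at 540/590nm Ex/Em, referenced to Rose Bengal sodium.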

[8] = qHTS assay to test for compound auto fluorescence at 535 nm (green) in HEK293 cells (AID 720680)
[9] = qHTS assay to test for compound auto fluorescence at 460 nm (blue) in HEK293 cell free culture (AID 720681)
Outline: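 Test compounds were pinned into cell-free culture medium (DMEM with 10% FBS) and fluorescence was read directly at Ex/Em 405/460 nm. Signals were expressed as fluorescence equivalents of triamterene, with DMSO vehicle as control.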

[10] = qHTS assay to test for compound auto fluorescence at 535 nm (green) in HEK293 cell free culture (AID 720682)
Outline: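 Green-channel intensity (Ex/Em 485/535 nm) was recorded from compound-treated wells containing only DMEM with 10% FBS. Fluorescein provided the equivalency standard.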

[11] = qHTS assay to test for compound auto fluorescence at 590 nm (red) in HEK293 cell free culture (AID 720683)
Outline: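 Tox21 10K library compounds were pinned into cell-free DMEM with 10% FBS and fluorescence was read at excitation 540 nm. Activity is expressed as Rose Bengal sodium equivalency.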

[12] = qHTS assay to test for compound auto fluorescence at 590 nm (red) in HepG2 cell free culture (AID 720684)
Outline: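 Red fluorescence (540 nm excitation, 590 nm emission) was measured after compound transfer into cell-free MEM supplemented with 10% FBS. Values are equivalencies against Rose Bengal sodium.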

[13] = qHTS assay to test for compound auto fluorescence at 460 nm (blue) in HepG2 cell free culture (AID 720685)
Outline: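 Compound (23 nL) or DMSO pinned into cell-free MEM with 10% FBS; blue fluorescence read at 405/460 nm excitation/emission, expressed as auto-fluorescence equivalency to triamterene.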

[14] = qHTS assay to test for compound auto fluorescence at 535 nm (green) in HepG2 cell free culture (AID 720686)
[15] = qHTS assay to test for compound auto fluorescence at 460 nm (blue) in HepG2 cells (AID 720687)
Outline: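 Cells (2,000/well in MEM with 10% FBS) attached overnight at 37 C, then were exposed to compound or DMSO for 1 hr at 37 C, 5% CO2. Fluorescence read at Ex/Em 405/460 nm, expressed as triamterene-equivalent signal.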

[16] = molecular target: Glucocorticoid receptor (Homo sapiens) (UniProt P04150); assay: qHTS assay to identify small molecule agonists of the glucocorticoid receptor (GR) signaling pathway (AID 720691; active = well fitted activation curve with a large enough effect in the signal ratio in the repeat runs, not every such curve was filed as active; the % refers to the signal ratio)
Outline: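 qHTS in GR-bla HeLa cells: 4 h settling at 37 C/5% CO2, 18 h compound incubation at 37 C, 2 h LiveBLAzer B/G FRET substrate at room temperature, fluorescence intensity measured.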

[17] = qHTS assay for small molecules that induce genotoxicity in human embryonic kidney cells expressing luciferase-tagged ATAD5 (AID 651632); also: nearly all actives have a fitted effect of over 15% in size
Outline: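 Luminescent reporter readout, HEK293T ATAD5-luc line: 16 hr drug exposure (37C, 5% CO2) followed by Amplite, 30 min RT.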

[18] = qHTS assay for small molecule disruptors of the mitochondrial membrane potential (AID 720635)
Outline: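 HepG2 cells (2,000/well) attached overnight at 37C, then took compound for 1 hr at 37C, 5% CO2. Mito-MPS dye was added for 30 min; fluorescence was read at 490/535 nm (monomers) and 540/590 nm (aggregates).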

[19] = molecular target: Glucocorticoid receptor (Homo sapiens) (UniProt P04150); assay: qHTS assay to identify small molecule antagonists of the glucocorticoid receptor (GR) signaling pathway (AID 720692; active = well fitted inhibition curve with a large enough effect in the signal ratio in the repeat runs, not every such curve was filed as active; the % refers to the signal ratio)
Outline: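 Inhibition of glucocorticoid signalling is measured in HeLa cells with a GRE-controlled beta-lactamase reporter; cells are co-treated with compound and 5 nM dexamethasone (final) for 18 h before FRET substrate readout.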
% is scaled to controls: 0 for no effect and ±100 for the full control effect.

Glucocorticoid receptor (Homo sapiens), sequence (P04150 whole entry, looked up): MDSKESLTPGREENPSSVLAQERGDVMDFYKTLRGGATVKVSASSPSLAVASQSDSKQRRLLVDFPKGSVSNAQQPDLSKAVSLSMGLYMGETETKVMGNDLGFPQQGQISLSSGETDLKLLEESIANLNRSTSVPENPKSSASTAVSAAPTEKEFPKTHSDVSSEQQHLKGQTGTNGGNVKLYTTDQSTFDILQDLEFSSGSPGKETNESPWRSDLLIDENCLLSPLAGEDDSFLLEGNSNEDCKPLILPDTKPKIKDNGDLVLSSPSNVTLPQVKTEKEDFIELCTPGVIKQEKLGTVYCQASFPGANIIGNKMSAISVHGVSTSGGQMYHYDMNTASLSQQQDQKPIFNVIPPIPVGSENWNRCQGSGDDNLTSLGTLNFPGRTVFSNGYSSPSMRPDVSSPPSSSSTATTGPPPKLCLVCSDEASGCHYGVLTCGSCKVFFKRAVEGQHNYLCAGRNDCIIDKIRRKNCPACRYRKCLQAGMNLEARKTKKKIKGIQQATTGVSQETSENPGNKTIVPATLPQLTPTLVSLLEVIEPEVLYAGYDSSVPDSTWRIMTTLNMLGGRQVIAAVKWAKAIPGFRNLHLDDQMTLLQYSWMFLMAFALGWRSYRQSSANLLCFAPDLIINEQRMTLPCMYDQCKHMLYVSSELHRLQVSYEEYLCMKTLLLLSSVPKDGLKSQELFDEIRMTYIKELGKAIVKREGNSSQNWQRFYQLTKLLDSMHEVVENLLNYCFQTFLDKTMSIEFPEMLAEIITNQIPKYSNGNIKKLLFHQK

Cc1ccc(N)cc1S(=O)(=O)O
inactive: outcome [1] | Potency [2] | outcome [3] | outcome [4] | outcome [5] | outcome [6] | outcome [7] | outcome [8] | outcome [9] | outcome [10] | outcome [11] | outcome [12] | outcome [13] | outcome [14] | outcome [15] | Potency [16]

CCCC(=O)Nc1ccc(OCC(O)CNC(C)C)c(C(C)=O)c1 (centres undefined)
inactive: outcome [17] | outcome [1] | outcome [3] | fluorescence, relative to Rose Bengal [4] -0.376% [at 18.6 µM] | fluorescence, % of fluorescein control [5] -0.0898% [at 18.6 µM] | fluorescence, % of triamterene [6] 0.0234% [at 18.6 µM] | fluorescence, % of fluorescent control [7] -0.0649% [at 18.6 µM] | fluorescence, % of fluorescein [8] -0.0845% [at 18.6 µM] | fluorescence, % of fluorescent control [9] 0.175% [at 18.6 µM] | activity change [10] -0.021% [at 18.6 µM] | fluorescence, % of fluorescent control [11] 0.214% [at 18.6 µM] | fluorescence, % of Rose Bengal [12] -0.252% [at 18.6 µM] | fluorescence, % of fluorescent control [13] -0.0068% [at 18.6 µM] | fluorescence, % of fluorescein control [14] -0.0602% [at 18.6 µM] | Potency [16]

N[C@@H](Cc1ccc(O)cc1)C(=O)O
inactive: outcome [1] | Potency [2] | outcome [3] | Potency [18] | outcome [4] | outcome [5] | outcome [6] | outcome [7] | outcome [8] | outcome [9] | outcome [10] | outcome [11] | outcome [12] | outcome [13] | outcome [14] | outcome [15] | Potency [16]

COc1ccc2c(c1)c1c3n2CCN(C)C3=NCC1
inactive: outcome [17] | Potency [2] | outcome [3] | Potency [18] | outcome [4] | outcome [5] | outcome [6] | outcome [7] | outcome [8] | outcome [9] | outcome [10] | outcome [11] | outcome [12] | outcome [13] | outcome [14] | outcome [15] | Potency [16]

COC(=O)c1ccccc1C(=O)O
inactive: outcome [1] | Potency [2] | outcome [3] | Potency [18] | outcome [4] | outcome [5] | outcome [6] | outcome [7] | outcome [8] | outcome [9] | outcome [10] | outcome [11] | outcome [12] | outcome [13] | outcome [14] | outcome [15] | Potency [16] | outcome [19]

C/C=C(\C)C(C)=O
inactive: outcome [1] | Potency [2] | outcome [3] | outcome [4] | outcome [5] | outcome [6] | outcome [7] | outcome [8] | outcome [10] | outcome [11] | outcome [12] | outcome [13] | outcome [14] | outcome [15] | Potency [16]

CC1CC(=O)CC(C)(C)C1 (centres undefined)
inactive: outcome [1] | Potency [2] | outcome [3] | outcome [4] | outcome [5] | outcome [6] | outcome [7] | outcome [8] | outcome [10] | outcome [11] | outcome [12] | outcome [13] | outcome [14] | outcome [15] | Potency [16] | outcome [19]

COc1c2occc2c(OC)c2c(=O)cc(C)oc12
inactive: outcome [17] | Potency [2] | outcome [3] | fluorescence, relative to Rose Bengal [4] 0.0231% [at 18.6 µM] | fluorescence, % of fluorescein control [5] -0.275% [at 18.6 µM] | fluorescence, % of triamterene [6] 0.0098% [at 18.6 µM] | fluorescence, % of fluorescent control [7] 0.0103% [at 18.6 µM] | fluorescence, % of fluorescein [8] -0.0108% [at 18.6 µM] | activity change [10] 0.0751% [at 18.6 µM] | fluorescence, % of fluorescent control [11] -0.33% [at 18.6 µM] | fluorescence, % of Rose Bengal [12] -0.125% [at 18.6 µM] | fluorescence, % of fluorescent control [13] -0.0661% [at 18.6 µM] | fluorescence, % of fluorescein control [14] 0.0616% [at 18.6 µM] | fluorescence, % of fluorescent control [15] 0.0073% [at 18.6 µM] | Potency [16]

CCC(C)C(C)=O (centres undefined)
inactive: outcome [17] | outcome [1] | Potency [2] | outcome [4] | outcome [5] | outcome [6] | outcome [7] | outcome [8] | outcome [9] | outcome [10] | outcome [11] | outcome [12] | outcome [13] | outcome [14] | outcome [15] | Potency [16]

OC1OCCOC1O (centres undefined)
inactive: outcome [17] | outcome [1] | Potency [2] | outcome [3] | outcome [4] | outcome [5] | outcome [6] | outcome [7] | outcome [8] | outcome [9] | outcome [10] | outcome [11] | outcome [12] | outcome [14] | Potency [16]

CC(=O)CCC1=C(C)CCCC1(C)C
inactive: outcome [1] | Potency [2] | outcome [3] | Potency [18] | outcome [4] | outcome [5] | outcome [6] | outcome [7] | outcome [8] | outcome [9] | outcome [10] | outcome [11] | outcome [12] | outcome [14] | outcome [15] | Potency [16]

COc1nc(N)nc2nc[nH]c12
inactive: outcome [1] | Potency [2] | outcome [3] | outcome [4] | outcome [5] | outcome [6] | outcome [7] | outcome [8] | outcome [10] | outcome [11] | outcome [12] | outcome [13] | outcome [14] | outcome [15] | Potency [16]

C=C(C)[C@@H]1CC=C(C)C(=O)C1
inactive: outcome [1] | Potency [2] | outcome [3] | outcome [4] | outcome [5] | outcome [6] | outcome [7] | outcome [8] | outcome [9] | outcome [10] | outcome [11] | outcome [12] | outcome [13] | outcome [14] | outcome [15] | Potency [16] | outcome [19]

OCC(O)CN1CCN(c2ccccc2)CC1 (centres undefined)
inactive: outcome [1] | Potency [2] | outcome [3] | Potency [18] | outcome [4] | outcome [5] | outcome [6] | outcome [7] | outcome [8] | outcome [9] | outcome [10] | outcome [11] | outcome [12] | outcome [13] | outcome [14] | Potency [16]
